PubChem BioAssay
Inconclusive results are not listed. The source made the active and inactive calls.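 The calls were made as follows, unless noted: active = viability increase at or above a cutoff of the median across tested compounds plus 3 SD (cut at about 8.5% in these data, passing the limit was not always enough); inconclusive = some gains above the cutoff, reason not given; inactive = the rest.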

Columns and labels:
[1] = reducers of endogenous Her2 protein level, primary screen, SKBR3 breast tumor cells, AlphaScreen, ATP viability (AID 461;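 active = Her2 level under about 52% in both replicate screens, with viability over 70% of control, limit read from the data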;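 as to Her2 level: lower value means less Her2 protein in the cells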;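 as to viability: percent of carrier control wells set as 100% viability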); conditions: 18-24 h, measured here: SKBR3 viability, ATP luminescence, at 10 µM
[2] = target: Receptor tyrosine-protein kinase erbB-2 (Homo sapiens) (UniProt P04626); assay: as above; conditions: 18-24 h, at 10 µM, stronger effect = lower value
[3] = SK-BR-3 cell growth inhibitors, pilot screen, 24 h, human (AID 572;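 active = viability at or below 10% of carrier control in both of two separate runs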;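 also: compound exposure lasted between 18 and 24 h rather than exactly 24 h; 100% = carrier-treated control wells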); conditions: SK-BR-3 viability, CellTiter-Glo luminescence, at 10 µM, stronger effect = lower value
[4] = HUVEC growth inhibition – cell-based, human, primary screen (AID 575;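 active = viability at or below 30% in both replicate assays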;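 also: 100% = median of untreated cell wells with 0.1% DMSO on each plate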); conditions: HUVEC proliferation, CellTiter-Glo luminescence, 72 h; at 10 µM; stronger effect = lower value
[5] = growth inhibitors of H69AR lung tumor, primary screen, human, duplicate replicates (AID 580;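 active = viability at or under a set limit in both replicates, limit being median viability minus 3 SD, cut at about 48% in these data, passing the limit was not always enough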;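 also: 100% = mean luminescence of untreated wells and 0% = no signal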); conditions: H69AR lung tumor cells viability, ATP luminescence, 72 h; at 10 µM; stronger effect = lower value
[6] = reversal of MRP1-mediated doxorubicin resistance, pilot screen, H69AR cells, doxorubicin co-treatment (AID 601;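 active = viability loss from added drug above about 55%, and viability with drug at most 40%, in both replicates, limit read from the data, passing the limit was not always enough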); conditions: CellTiter-Glo, 72 h, at 10 µM; for differential viability (reversal): stronger effect = higher value
[7] = 384-well plate pilot, post-Golgi transport modulator project, inhibition of yeast transport mutant growth (AID 636; in the data active = inhibition above about 31%); conditions: absorbance 615 nm, about 18 h, stronger effect = higher value
[8] = growth suppression of yeast trafficking mutant, preliminary HTS, modulators of trafficking downstream of Golgi apparatus project, 1536-format plate, OD 615 nm (AID 637; in the data active = inhibition above about 30%); conditions: yeast transport mutant growth, absorbance 615 nm, 18 h; stronger effect = higher value
[9] = OD615 S. cerevisiae growth inhibition, permissive medium, pilot counter-assay, permissive growth control for S. cerevisiae lifespan shortening project (AID 705;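 active = growth inhibition above 25% in both replicates, a cutoff set 3 SD above the mean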); conditions: OD615, 24 h, at 10 µM, stronger effect = higher value
[10] = Restrictive medium S. cerevisiae growth inhibition, OD615, pilot screen of yeast lifespan reduction project, restrictive growth control (AID 706;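 active = growth inhibition above a set limit, 3 SD over mean compound inhibition, in both replicates, cut at about 43% in these data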;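 also: modified DeaD lifespan yeast strain shifted to restrictive glucose medium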); conditions: OD615, 48 h, at 10 µM, stronger effect = higher value
[11] = viability gain of MRP-1-high H69AR cells under doxorubicin, pilot screen, MRP-1 activator project, CellTiter-Glo, duplicate (AID 807); conditions: H69AR viability with doxorubicin, CellTiter-Glo luminescence; at 10 µM; stronger effect = higher value;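 also: compound pretreatment 18-22 h then 72 h combined with doxorubicin; 0% = doxorubicin alone and 100% = vehicle without doxorubicin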
[12] = growth suppression of beta-catenin knockout HCT116, pilot screen, human colon tumor cells (AID 823;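 active = cell viability at or below a set limit in both duplicate runs, the limit being the all-compound median minus 4 SD, cut at about 23% in these data, passing the limit was not always enough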;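 also: 0% = wells killed by 20 µM Hyamine and 100% = untreated DMSO cell wells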); conditions: CellTiter-Glo, 60 h, at 10 µM, stronger effect = lower value
[13] = growth suppression of PTEN-deleted HCT116, pilot screen, cell-based, HCT116 clonal line, CellTiter-Glo (AID 824;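 active = viability at or below 27.92% in each of two runs, the all-compound median minus 4 SD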;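 also: 0% = 20 µM Hyamine control and 100% = vehicle cell control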); conditions: 60 h, at 10 µM, stronger effect = lower value
[14] = inhibitors of the yeast RAM network, pilot screen, dse1pr::URA3 reporter, 5-FOA selection (AID 869;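 active = inhibition over a set limit, the all-compound mean plus 3 SD, in both replicate runs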;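 also: 0% = DMSO wells with no growth and 100% = 10 µM 1-NA-PP1 with full growth; RAM network block rescues cells from 5-FOA so hits raise OD615 growth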); conditions: S. cerevisiae dse1pr::URA3 5-FOA growth, OD615, 2 d; at 10 µM; stronger effect = higher value; strain carries analog-sensitive mutant Cbk1 kinase
[15] = RAM signaling pathway blockade in yeast – S. cerevisiae, Pdr1DBD-CYC8 efflux-inhibited sensitized strain, primary screen (AID 1298;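 active = RAM network inhibition above 8.4% in each of two replicates, 3 SD over the compound average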;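 also: 0% = DMSO untreated cells without growth and 100% = 10 µM 1-NA-PP1 full growth; higher means more yeast growth rescued from 5-FOA killing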); conditions: S. cerevisiae cbk1-as DSE1-URA3 strain, 5-FOA growth OD615, 2 d; at 50 µM; stronger effect = higher value
[16] = H69AR cells + 2 uM doxorubicin, measured here: viability with 2 uM doxorubicin, stronger effect = lower value
[17] = H69AR cells, compound alone cytotoxicity

Sequence of Receptor tyrosine-protein kinase erbB-2 (Homo sapiens) (P04626 whole entry, looked up): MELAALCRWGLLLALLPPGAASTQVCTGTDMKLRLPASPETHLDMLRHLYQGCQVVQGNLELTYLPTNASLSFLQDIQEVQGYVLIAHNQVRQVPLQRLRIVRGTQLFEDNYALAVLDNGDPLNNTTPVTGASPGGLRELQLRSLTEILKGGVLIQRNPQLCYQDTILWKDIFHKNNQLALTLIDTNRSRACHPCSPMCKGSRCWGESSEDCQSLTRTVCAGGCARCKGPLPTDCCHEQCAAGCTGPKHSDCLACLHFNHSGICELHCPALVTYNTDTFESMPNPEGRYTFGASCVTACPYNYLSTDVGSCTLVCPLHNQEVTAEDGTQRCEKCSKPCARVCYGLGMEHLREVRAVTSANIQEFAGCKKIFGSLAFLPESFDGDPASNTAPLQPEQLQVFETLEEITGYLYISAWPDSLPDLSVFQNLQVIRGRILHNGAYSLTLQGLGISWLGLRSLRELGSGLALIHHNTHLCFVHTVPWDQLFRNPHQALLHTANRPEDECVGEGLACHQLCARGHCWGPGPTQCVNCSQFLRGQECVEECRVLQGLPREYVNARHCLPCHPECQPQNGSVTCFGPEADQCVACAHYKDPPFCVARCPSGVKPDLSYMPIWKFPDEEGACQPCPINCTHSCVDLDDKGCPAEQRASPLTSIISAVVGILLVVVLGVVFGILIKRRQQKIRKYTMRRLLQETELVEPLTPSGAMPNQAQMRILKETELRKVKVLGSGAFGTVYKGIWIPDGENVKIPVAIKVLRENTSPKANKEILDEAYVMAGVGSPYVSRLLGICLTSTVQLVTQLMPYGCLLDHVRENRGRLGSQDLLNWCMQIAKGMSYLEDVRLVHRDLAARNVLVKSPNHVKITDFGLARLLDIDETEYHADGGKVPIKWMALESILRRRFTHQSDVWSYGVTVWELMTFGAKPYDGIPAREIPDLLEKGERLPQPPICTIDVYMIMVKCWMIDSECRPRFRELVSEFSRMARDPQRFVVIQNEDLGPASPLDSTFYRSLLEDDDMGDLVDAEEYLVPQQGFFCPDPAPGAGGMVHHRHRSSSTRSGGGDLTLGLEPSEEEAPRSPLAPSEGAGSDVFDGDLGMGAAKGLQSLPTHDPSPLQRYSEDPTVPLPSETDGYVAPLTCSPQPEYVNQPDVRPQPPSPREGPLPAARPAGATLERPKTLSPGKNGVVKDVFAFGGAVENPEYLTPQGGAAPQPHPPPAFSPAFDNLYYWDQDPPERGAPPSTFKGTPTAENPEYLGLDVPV

In the case of `CC(C)c1nnc(NC(=O)Cc2cccs2)s1`, the viability [1] is reported as 106%, the Her2 level [2] is reported as 92% (inactive) and the viability [3] is reported as 106% (inactive). For the same compound, the viability [4] was 106% (inactive), the viability [5] was 96.7% (inactive) and the differential viability (reversal) ([6]; H69AR cells + 2 uM doxorubicin) was 6.08% (inactive). The viability [6, 16] was 90.6%, the viability [6, 17] was 96.7% and the inhibition [7] was -2.53% (inactive). The inhibition [8] was 1.48% (inactive), the growth inhibition [9] was -2.5% (inactive) and the growth inhibition [10] was -0.8% (inactive). For the same compound, the viability increase [11] was -0.07% (inactive), the viability [12] was 99.5% (inactive) and the viability [13] was 94.8% (inactive). The inhibition [14] was 2.64% (inactive) and the RAM network inhibition [15] was 0.83% (inactive).

For `Cn1c(C(=O)NCCCN2CCN(c3ccc(F)cc3)CC2)cc2c(=O)n(C)c3ccccc3c21`, the viability [1] was 81%, the Her2 level [2] was 90% (inactive) and the viability [3] was 81% (inactive). The viability [4] was 65.7% (inactive), the viability [5] was 84.1% (inactive) and the differential viability (reversal) ([6]; H69AR cells + 2 uM doxorubicin) was 4.36% (inactive). The viability [6, 16] was 79.8%, the viability [6, 17] was 84.1% and the inhibition [7] was -3.07% (inactive). The inhibition [8] was 0% (inactive), the growth inhibition [9] was -6.23% (inactive) and the growth inhibition [10] was 7.21% (inactive). The viability increase [11] was -5.3% (inactive), the viability [12] was 67.8% (inactive) and the viability [13] was 70.1% (inactive). The inhibition [14] was -0.495% (inactive) and the RAM network inhibition [15] was 1.71% (inactive).

In the case of `CC1(C)CC(=O)C(C=NCCO)=C(O)C1`, the viability [1] is reported as 100%, the Her2 level [2] is reported as 97.5% (inactive) and the viability [3] is reported as 100% (inactive). The viability [4] was 113% (inactive), the viability [5] was 91.2% (inactive) and the differential viability (reversal) ([6]; H69AR cells + 2 uM doxorubicin) was 2.35% (inactive). For the same compound, the viability [6, 16] was 88.9%, the viability [6, 17] was 91.2% and the inhibition [7] was -6.08% (inactive). For the same compound, the inhibition [8] was 5.83% (inactive), the growth inhibition [9] was 5.08% (inactive) and the growth inhibition [10] was -3.12% (inactive). The viability increase [11] was 1.5% (inactive), the viability [12] was 102% (inactive) and the viability [13] was 101% (inactive). For the same compound, the inhibition [14] was 1.19% (inactive) and the RAM network inhibition [15] was 2.26% (inactive).

For `COc1ccccc1-c1nnc(SCC(=O)NC2CCCCC2)o1`, the viability [1] was 83%, the Her2 level [2] was 72.5% (inactive) and the viability [3] was 83% (inactive). The viability [4] was 89.7% (inactive), the viability [5] was 87.8% (inactive) and the differential viability (reversal) ([6]; H69AR cells + 2 uM doxorubicin) was -0.34% (inactive). For the same compound, the viability [6, 16] was 88.2%, the viability [6, 17] was 87.8% and the inhibition [7] was 6.13% (inactive). For the same compound, the inhibition [8] was 1.31% (inactive), the growth inhibition [9] was 1.35% (inactive) and the growth inhibition [10] was 10.7% (inactive). The viability increase [11] was -3.27% (inactive), the viability [12] was 94.6% (inactive) and the viability [13] was 94.5% (inactive). The inhibition [14] was -0.42% (inactive) and the RAM network inhibition [15] was 3.73% (inactive).

With `COc1ccc(OC)c2[nH]c(=O)c(CCNC(=O)C(C)C)cc12` the viability [1] was 109%, the Her2 level [2] was 118% (inactive) and the viability [3] was 109% (inactive). The viability [4] was 83.2% (inactive), the viability [5] was 88.6% (inactive) and the differential viability (reversal) ([6]; H69AR cells + 2 uM doxorubicin) was -1.89% (inactive). For the same compound, the viability [6, 16] was 90.5%, the viability [6, 17] was 88.6% and the inhibition [7] was -3.33% (inactive). For the same compound, the inhibition [8] was 1.83% (inactive), the growth inhibition [9] was -3.17% (inactive) and the growth inhibition [10] was -5.05% (inactive). For the same compound, the viability increase [11] was -0.71% (inactive), the viability [12] was 108% (inactive) and the viability [13] was 103% (inactive). For the same compound, the inhibition [14] was 0.005% (inactive) and the RAM network inhibition [15] was 1.31% (inactive).

With `Cc1ccccc1-c1nc(CN2CCC(C(=O)N3CCC(C(N)=O)CC3)CC2)c(C)o1` the viability [1] was 108%, the Her2 level [2] was 104% (inactive) and the viability [3] was 108% (inactive). For the same compound, the viability [4] was 105% (inactive), the viability [5] was 89.5% (inactive) and the differential viability (reversal) ([6]; H69AR cells + 2 uM doxorubicin) was 4.8% (inactive). The viability [6, 16] was 84.7%, the viability [6, 17] was 89.5% and the inhibition [7] was -5.73% (inactive). The inhibition [8] was 4.67% (inactive), the growth inhibition [9] was -8.16% (inactive) and the growth inhibition [10] was 3.29% (inactive). For the same compound, the viability increase [11] was -2.4% (inactive), the viability [12] was 92.8% (inactive) and the viability [13] was 99.2% (inactive). For the same compound, the inhibition [14] was 1.07% (inactive) and the RAM network inhibition [15] was 2.99% (inactive).

In the case of `O=C(CSc1ccc2nnc(-c3ccccc3)n2n1)N1CCN(c2ccccc2)CC1`, the viability [1] is reported as 93.5%, the Her2 level [2] is reported as 114% (inactive) and the viability [3] is reported as 93.5% (inactive). For the same compound, the viability [4] was 77.9% (inactive), the viability [5] was 83.8% (inactive) and the differential viability (reversal) ([6]; H69AR cells + 2 uM doxorubicin) was -9.57% (inactive). For the same compound, the viability [6, 16] was 93.4%, the viability [6, 17] was 83.8% and the inhibition [7] was -0.13% (inactive). For the same compound, the inhibition [8] was 7.67% (inactive), the growth inhibition [9] was -0.235% (inactive) and the growth inhibition [10] was 8.33% (inactive). The viability increase [11] was -3.49% (inactive), the viability [12] was 101% (inactive) and the viability [13] was 93.8% (inactive). For the same compound, the inhibition [14] was 0.38% (inactive) and the RAM network inhibition [15] was 0.93% (inactive).

In the case of `Cc1ccc(OCC(O)CN2C(=O)NC(C)(C)C2=O)cc1C` (stereo not given), the viability [1] is reported as 105%, the Her2 level [2] is reported as 94.5% (inactive) and the viability [3] is reported as 105% (inactive). The viability [4] was 88% (inactive), the viability [5] was 102% (inactive) and the differential viability (reversal) ([6]; H69AR cells + 2 uM doxorubicin) was 15.8% (inactive). For the same compound, the viability [6, 16] was 86.4%, the viability [6, 17] was 102% and the inhibition [7] was -5.73% (inactive). For the same compound, the inhibition [8] was 5.08% (inactive), the growth inhibition [9] was -11.3% (inactive) and the growth inhibition [10] was -19.3% (inactive). For the same compound, the viability increase [11] was -0.62% (inactive), the viability [12] was 105% (inactive) and the viability [13] was 94% (inactive). For the same compound, the inhibition [14] was 0.65% (inactive) and the RAM network inhibition [15] was 4.18% (inactive).

With `O=C(CSc1nnnn1-c1ccccc1Cl)Nc1ccc2c(c1)OCCO2` the viability [1] was 91.5%, the Her2 level [2] was 96% (inactive) and the viability [3] was 91.5% (inactive). The viability [4] was 101% (inactive), the viability [5] was 77.2% (inactive) and the differential viability (reversal) ([6]; H69AR cells + 2 uM doxorubicin) was -7.98% (inactive). The viability [6, 16] was 85.2%, the viability [6, 17] was 77.2% and the inhibition [7] was -0.4% (inactive). The inhibition [8] was 4.33% (inactive), the growth inhibition [9] was 1.69% (inactive) and the growth inhibition [10] was 3.15% (inactive). For the same compound, the viability increase [11] was 1.44% (inactive), the viability [12] was 99.4% (inactive) and the viability [13] was 87.5% (inactive). The inhibition [14] was 2.22% (inactive) and the RAM network inhibition [15] was 5.58% (inactive).

With `Cc1ccc(C)c(S(=O)(=O)n2cnc3ccccc32)c1` the viability [1] was 96.5%, the Her2 level [2] was 87.5% (inactive) and the viability [3] was 96.5% (inactive). For the same compound, the viability [4] was 109% (inactive), the viability [5] was 99% (inactive) and the differential viability (reversal) ([6]; H69AR cells + 2 uM doxorubicin) was 7.94% (inactive). The viability [6, 16] was 91.1%, the viability [6, 17] was 99% and the inhibition [7] was -0.13% (inactive). The inhibition [8] was 30.2% (active), the growth inhibition [9] was -18% (inactive) and the growth inhibition [10] was -20.2% (inactive). The viability increase [11] was 0.98% (inactive), the viability [12] was 95.2% (inactive) and the viability [13] was 97.6% (inactive). The inhibition [14] was 2.08% (inactive) and the RAM network inhibition [15] was 2.15% (inactive).
